Assay results from the supplement of paper PMC12494721.
Where a name gives a salt, the structure may show the parent alone.

tested on: Ruminococcus gnavus DSM 108212; assay: fold change of Tryptamine concentration vs plate DMSO controls (fold change (ratio)); higher = more amine produced, active = hit call of the paper (significant change in both replicates, either direction); settings: incubation time: 27 h, anaerobic, 37 °C
Procedure, shortened: (§1)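 Extracts of whole anaerobic mGAM cultures were analysed for amines by LC–triple-quadrupole MS with dynamic MRM and external calibration curves, with drift corrected within batch. Four gut strains were grown at 37 °C for 27 h in 80 µL wells with compounds at 20 µM final, sweeteners at 50 µM final. Each value expresses fold change over plate DMSO controls. The average of 2 biological replicates is shown.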

Fold change of Tryptamine concentration, inactive:
C#CCN(C)CCCOc1ccc(Cl)cc1Cl [Clorgyline hydrochloride] (20 µM) 0.971
CC1(C)[C@H](C(=O)O)N2C(=O)C[C@H]2S1(=O)=O [Sulbactam] (20 µM) 1.07
CC(C)(C)C(=O)C(Oc1ccc(Cl)cc1)n1ccnc1 (stereo not drawn) [Climbazole] (20 µM) 0.979
CC1(C)O[C@@H]2[C@@H](CO[C@@]3(COS(N)(=O)=O)OC(C)(C)O[C@@H]23)O1 [Topiramate] (20 µM) 0.947
CN1CCC(OC(c2ccccc2)c2ccccc2)CC1 [Diphenylpyraline hydrochloride] (20 µM) 0.999
O=c1[nH]c(=O)n([C@H]2C[C@H](O)[C@@H](CO)O2)cc1/C=C/Br [Brivudine] (20 µM) 1.04
COC(=O)C1=C(C)NC(C)=C(C(=O)OCC(C)C)C1c1ccccc1[N+](=O)[O-] (stereo not drawn) [Nisoldipine] (20 µM) 0.899
CCOC(=O)C(C)(C)Oc1ccc(Cl)cc1 [Clofibrate] (20 µM) 1
CC(C)[C@H]1CC[C@H](C(=O)N[C@H](Cc2ccccc2)C(=O)O)CC1 [Nateglinide] (20 µM) 1.02
O=C1OC(c2ccc(O)cc2)(c2ccc(O)cc2)c2ccccc21 [Phenolphthalein] (20 µM) 1
COc1cc2c(cc1OC)C(=O)C(CC1CCN(Cc3ccccc3)CC1)C2 (stereo not drawn) [Donepezil hydrochloride] (20 µM) 1.03
CC1=C(CC(=O)O)c2cc(F)ccc2/C1=C\c1ccc([S+](C)[O-])cc1 (stereo not drawn) [Sulindac] (20 µM) 1.03
Cc1cn([C@H]2C=C[C@@H](CO)O2)c(=O)[nH]c1=O [Stavudine] (20 µM) 1.01
C[C@]12CCC(=O)C=C1CC[C@@H]1[C@@H]2C(=O)C[C@@]2(C)[C@H]1CC[C@]2(O)C(=O)CO [Cortisone] (20 µM) 1.01
C/C(O)=C(\C#N)C(=O)Nc1ccc(C(F)(F)F)cc1 [Teriflunomide] (20 µM) 1
C[N+](C)(C)CCCCCC[N+](C)(C)C [Hexamethonium dibromide dihydrate] (20 µM) 1.03
COC(=O)CCc1ccc(OCC(O)CNC(C)C)cc1 (stereo not drawn) [Esmolol hydrochloride] (20 µM) 1.1
O=C(O)Cc1ccccc1Oc1ccc(Cl)cc1Cl [Fenclofenac] (20 µM) 1.02

Fold change of Tryptamine concentration, active:
C=C1c2c(Cl)ccc(O)c2C(O)=C2C(=O)[C@]3(O)C(O)=C(C(N)=O)C(=O)[C@@H](N(C)C)[C@@H]3[C@@H](O)[C@H]12.O=C(O)c1cc(S(=O)(=O)O)ccc1O [Meclocycline sulfosalicylate] (20 µM) 0.0772

tested on: Escherichia coli IAI1; assay: fold change of Putrescine concentration vs plate DMSO controls (fold change (ratio)); higher = more amine produced, active = hit call of the paper (significant change in both replicates, either direction); settings: incubation time: 27 h, anaerobic, 37 °C
Procedure, shortened: as §1

Fold change of Putrescine concentration, active:
C=C1c2c(Cl)ccc(O)c2C(O)=C2C(=O)[C@]3(O)C(O)=C(C(N)=O)C(=O)[C@@H](N(C)C)[C@@H]3[C@@H](O)[C@H]12.O=C(O)c1cc(S(=O)(=O)O)ccc1O [Meclocycline sulfosalicylate] (20 µM) 0.14

Fold change of Putrescine concentration, inactive:
CCc1nc(N)nc(N)c1-c1ccc(Cl)cc1 [Pyrimethamine] (20 µM) 0.792
CC(=O)Oc1cccc2c1C(=O)c1c(OC(C)=O)cc(C(=O)O)cc1C2=O [Diacerein] (20 µM) 1.08
CC(C)(CO)[C@@H](O)C(=O)NCCCO [(D)-Panthenol] (20 µM) 0.964
CCc1cc(Cl)c(OC)c(C(=O)NC[C@@H]2CCCN2CC)c1O [(S,-) Eticlopride hydrochloride] (20 µM) 0.975
O=C1c2cccc(O)c2C(=O)c2c(O)cccc21 [Danthron] (20 µM) 1.24
CN(C)CCC(c1ccc(Br)cc1)c1ccccn1 (stereo not drawn) [Brompheniramine maleate] (20 µM) 0.981
NC[C@H]1O[C@H](O[C@H]2[C@H](O[C@@H]3O[C@H](CO)[C@@H](O)[C@H]3O)[C@@H](O)[C@H](N)C[C@@H]2N)[C@H](N)[C@@H](O)[C@@H]1O [Ribostamycin sulfate salt] (20 µM) 1.14
NS(=O)(=O)c1cc2c(cc1Cl)N=CNS2(=O)=O [Chlorothiazide] (20 µM) 1.05
CCc1oc2ccccc2c1C(=O)c1cc(Br)c(O)c(Br)c1 [Benzbromarone] (20 µM) 0.989
O=C1NCN(c2ccccc2)C12CCN(CCCC(c1ccc(F)cc1)c1ccc(F)cc1)CC2 [Fluspirilene] (20 µM) 0.996
C[C@H](CCC(=O)O)[C@H]1CC[C@H]2[C@@H]3C(=O)C[C@@H]4CC(=O)CC[C@]4(C)[C@H]3CC(=O)[C@]12C [Dehydrocholic acid] (20 µM) 0.975
CCn1cc(C(=O)O)c(=O)c2ccc(C)nc21 [Nalidixic acid sodium salt] (20 µM) 0.671
COc1cc(C(=O)NS(=O)(=O)c2ccccc2C)ccc1Cc1cn(C)c2ccc(NC(=O)OC3CCCC3)cc12 [Zafirlukast] (20 µM) 0.977
NCCc1ccc(O)c(O)c1 [Dopamine hydrochloride] (20 µM) 0.967
Cc1c(-c2ccccc2)oc2c(C(=O)OCCN3CCCCC3)cccc2c1=O [Flavoxate hydrochloride] (20 µM) 1
Oc1c(I)cc(Cl)c2cccnc12 [Clioquinol] (20 µM) 0.906
CN(C)C(=N)NC(=N)N [Metformin hydrochloride] (20 µM) 1.03
N=C(N=C(N)N)N1CCOCC1 [Moroxidine hydrochloride] (20 µM) 0.989
CCOCC(O)COc1ccc(NC(=O)CC[S+](C)C)cc1 (stereo not drawn) [Suplatast Tosylate] (20 µM) 1.04
CCN1CCN(c2cc3c(cc2F)c(=O)c(C(=O)O)cn3C2CC2)CC1 [Enrofloxacin] (20 µM) 0.658
C#CCN(C)CCCOc1ccc(Cl)cc1Cl [Clorgyline hydrochloride] (20 µM) 0.968
CC1(C)[C@H](C(=O)O)N2C(=O)C[C@H]2S1(=O)=O [Sulbactam] (20 µM) 1.14
CC(C)(C)C(=O)C(Oc1ccc(Cl)cc1)n1ccnc1 (stereo not drawn) [Climbazole] (20 µM) 1.04
CC1(C)O[C@@H]2[C@@H](CO[C@@]3(COS(N)(=O)=O)OC(C)(C)O[C@@H]23)O1 [Topiramate] (20 µM) 1.01
CN1CCC(OC(c2ccccc2)c2ccccc2)CC1 [Diphenylpyraline hydrochloride] (20 µM) 1.01
O=c1[nH]c(=O)n([C@H]2C[C@H](O)[C@@H](CO)O2)cc1/C=C/Br [Brivudine] (20 µM) 0.968
COC(=O)C1=C(C)NC(C)=C(C(=O)OCC(C)C)C1c1ccccc1[N+](=O)[O-] (stereo not drawn) [Nisoldipine] (20 µM) 1.1
CCOC(=O)C(C)(C)Oc1ccc(Cl)cc1 [Clofibrate] (20 µM) 1.18
CC(C)[C@H]1CC[C@H](C(=O)N[C@H](Cc2ccccc2)C(=O)O)CC1 [Nateglinide] (20 µM) 1.2
O=C1OC(c2ccc(O)cc2)(c2ccc(O)cc2)c2ccccc21 [Phenolphthalein] (20 µM) 0.991
COc1cc2c(cc1OC)C(=O)C(CC1CCN(Cc3ccccc3)CC1)C2 (stereo not drawn) [Donepezil hydrochloride] (20 µM) 1.24
CC1=C(CC(=O)O)c2cc(F)ccc2/C1=C\c1ccc([S+](C)[O-])cc1 (stereo not drawn) [Sulindac] (20 µM) 1.02
Cc1cn([C@H]2C=C[C@@H](CO)O2)c(=O)[nH]c1=O [Stavudine] (20 µM) 0.927
C[C@]12CCC(=O)C=C1CC[C@@H]1[C@@H]2C(=O)C[C@@]2(C)[C@H]1CC[C@]2(O)C(=O)CO [Cortisone] (20 µM) 1
C/C(O)=C(\C#N)C(=O)Nc1ccc(C(F)(F)F)cc1 [Teriflunomide] (20 µM) 1.07
C[N+](C)(C)CCCCCC[N+](C)(C)C [Hexamethonium dibromide dihydrate] (20 µM) 1.04
COC(=O)CCc1ccc(OCC(O)CNC(C)C)cc1 (stereo not drawn) [Esmolol hydrochloride] (20 µM) 0.959
O=C(O)Cc1ccccc1Oc1ccc(Cl)cc1Cl [Fenclofenac] (20 µM) 1.02
